This is a sample that favours compounds with a hit; in the whole collection about 6.7% have one here.
PINK1 expr mod = PINK1 expression modulation; PINK1 immunofluorescence, high-content cytometry, 24 h; actives 0.2% (n = 410,000); Potency, µM (doses to about 76.6 µM), without a hit: at the highest dose activation (PINK1 increase), hits mostly activators; active = well fitted activation curve with a large enough effect; inconclusive = small, poorly fitted or top-dose-only effect; cell line not stated here; also: % of control where 0% means no effect; nearly all actives have a fitted effect of over 65% in size
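PINK1 protein level read as immunofluorescence by microplate cytometer in a fixed, stained stable cell line after 24 h exposure to five compound concentrations, with CCCP as control.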
KB-V1 MDR tox = kills drug-selected multidrug resistant KB-V1 cells | Potency, µM (doses to about 46.1 µM), hits mostly cytotoxic | actives 3.4% (n = 400,000) | KB-V1 MDR cells viability, CellTiter-Glo, 72 h | AID 1347076; also: % is scaled to controls: 0 for no effect and ±100 for the full control effect; nearly all actives have a fitted effect of over 60% in size
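KB-V1 cells (P-gp-expressing MDR subline of KB-3-1) in phenol-red-free DMEM with 10% FBS were exposed to library compounds over a concentration series for 72 h at 37 degrees C. Viability read by CellTiter-Glo luminescence; concentration-effect curves fitted after normalization.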
MCF10A rereplic = DNA re-replication induction in MCF 10a cells | MCF 10A DNA re-replication, Hoechst nuclear intensity, 48 h | Potency, µM (series often up to 46.1 µM), for inactives: at the highest dose activity, positive = re-replication, usual class: activators | actives 2.9% (n = 350,000); also: % of control where 0% means no effect; nearly all actives have a fitted effect of over 50% in size
KB-3-1 cytotox = KB-3-1 parental cell cytotoxicity; KB-3-1 viability, CellTiter-Glo ATP luminescence, 72 h; Potency, µM (titrated, usually from 46.1 µM), most hits filed as cytotoxic; actives 1.4% (n = 400,000); also: % is scaled to controls: 0 for no effect and ±100 for the full control effect; nearly all actives have a fitted effect of over 60% in size
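Parental KB-3-1 viability, qHTS format: 72 h compound exposure, 37 °C; CellTiter-Glo; media-only wells and DMSO plates as controls; concentration-effect fits on corrected data.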
SW480 rereplic = inducers of DNA re-replication in SW480 colon cancer cells; SW480 DNA re-replication, Hoechst DNA content imaging, 48 h; Potency, µM (series often up to 46.1 µM), for the others: top-dose re-replication activation, usual class: activators; actives 1.8% (n = 340,000); also: % of control where 0% means no effect; nearly all actives have a fitted effect of over 55% in size
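250 cells/well; 23 nL cpd via pin tool; 48 hr, 37 C, 5% CO2; Hoechst 40 min; imager read of total nuclear intensity, ex 405/em 500-530 nm.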
* marks the source's active call; other numbers are inactive results; [ ] = remark or other dose. Unless noted, calls follow the shape of the dose curve; as a rule, active = well fitted curve in the direction sought with a large enough effect; inconclusive = small, poorly fitted or top-dose-only effect, or another doubt; inactive = no such curve, though single readings can be large; an effect the other way counts as inactive or inconclusive. Potency is read from the fitted curve at half-maximal effect.

For Oc1ccc(Br)cc1-c1cc(-c2ccccc2Cl)[nH]n1 the results were PINK1 expr mod 8%, KB-V1 MDR tox inconclusive, MCF10A rereplic 25%, KB-3-1 cytotox inconclusive and SW480 rereplic 5.2µM*.
Cc1ccc(N=C2CCCN2Cc2ccccc2)c(C#N)c1 was read as PINK1 expr mod 1%, KB-V1 MDR tox 18µM*, MCF10A rereplic 4%, KB-3-1 cytotox inconclusive and SW480 rereplic 5%.
For CCCCCCCCCC[n+]1ccc(/C=C/c2c[nH]c3ccccc23)c2ccccc21 the results were KB-V1 MDR tox inconclusive and KB-3-1 cytotox 8.2µM*.
Screening O=S(=O)(Cc1cc(Cl)nc(-c2ccncc2)n1)c1ccccc1 returned PINK1 expr mod 0%, KB-V1 MDR tox inactive, MCF10A rereplic inconclusive, KB-3-1 cytotox inactive and SW480 rereplic inconclusive.
Screening CC(C)c1ccc(/C=N/NC(=O)c2ccccn2)cc1 returned PINK1 expr mod 2%, KB-V1 MDR tox inactive, MCF10A rereplic 17%, KB-3-1 cytotox inactive and SW480 rereplic 17%.
`CN(C)S(=O)(=O)c1cccc(NC(=S)Nc2cc(Cl)cc(Cl)c2)c1` gave PINK1 expr mod inconclusive, KB-V1 MDR tox 18µM*, MCF10A rereplic 20%, KB-3-1 cytotox inconclusive and SW480 rereplic -6%.
Screening Cc1ccccc1NC(=O)Cc1nc(COC(=O)c2ccc(NC(N)=O)cc2)cs1 returned PINK1 expr mod 3%, KB-V1 MDR tox inactive, MCF10A rereplic -16%, KB-3-1 cytotox inactive and SW480 rereplic -7%.
For Cc1ccc(NC(=O)c2ccc(=O)n(CC(=O)Nc3ccccc3)n2)cc1 the results were PINK1 expr mod 6%, KB-V1 MDR tox inactive, MCF10A rereplic -2%, KB-3-1 cytotox inactive and SW480 rereplic 0%.
For COc1ccc(CN(C)C(=O)c2cc(-c3ccccc3)nc3ccc(C)cc23)c(OC)c1 the results were PINK1 expr mod -1%, KB-V1 MDR tox inconclusive and KB-3-1 cytotox 18µM*.
CCc1ccc(-n2cnc3cc(C(=O)NCc4ccc(C)cc4)ccc32)cc1 was read as PINK1 expr mod -1%, KB-V1 MDR tox inactive and KB-3-1 cytotox inactive.
`N#CC1=C(N)C(C#N)(C#N)[C@H](c2ccncc2)[C@H]2CN(C(=O)OCc3ccccc3)CC=C12` gave PINK1 expr mod 3%[38.3 µM], KB-V1 MDR tox inconclusive, MCF10A rereplic 123%, KB-3-1 cytotox inactive and SW480 rereplic inconclusive.
For C[C@H](O)[C@@H]1C(=O)N2CCc3c([nH]c4ccccc34)[C@@H]2C[C@@H]1N(C)C(=O)c1ccco1 the results were PINK1 expr mod -1%, KB-V1 MDR tox inactive and KB-3-1 cytotox inactive.
`OCCCNc1cc(-c2ccnc(Nc3cccc(Cl)c3)n2)ccn1` gave PINK1 expr mod -1%, KB-V1 MDR tox 0.13µM*, MCF10A rereplic inconclusive, KB-3-1 cytotox inconclusive and SW480 rereplic inconclusive.
O=C(Nc1cccc(S(=O)(=O)N2CCOCC2)c1)c1ccc(Cl)c([N+](=O)[O-])c1 was read as PINK1 expr mod -1%, KB-V1 MDR tox inactive, MCF10A rereplic 9.2µM*, KB-3-1 cytotox inactive and SW480 rereplic 16µM*.
Screening CCOC(=O)c1c(-c2ccc(C)cc2)csc1NC(=O)c1cc(=O)c2ccc(C)cc2o1 returned PINK1 expr mod 6%, KB-V1 MDR tox inactive and KB-3-1 cytotox inactive.
`CC(=O)N1N=C(c2ccc(C)cc2)OC1c1ccc(Br)cc1` (configuration not stated) gave PINK1 expr mod 3%, KB-V1 MDR tox inactive, MCF10A rereplic inconclusive, KB-3-1 cytotox inactive and SW480 rereplic -2%.
Screening CC1CC(C)C(=NNC(N)=O)C(C(O)CC2CCC(=O)NC2=O)C1 (configuration not stated) returned PINK1 expr mod -4%, KB-V1 MDR tox inconclusive, MCF10A rereplic inconclusive, KB-3-1 cytotox 12µM* and SW480 rereplic -1%.
Screening O=C1C2C3c4ccccc4C(c4ccccc43)[C@@H]2C(=O)N1c1nc(-c2ccccc2)cs1 (some centres not stated) returned PINK1 expr mod 1%, KB-V1 MDR tox 21µM*, MCF10A rereplic -3%, KB-3-1 cytotox inactive and SW480 rereplic -12%.
For Cc1ccc(Cn2nnc3c(=O)n(CC(=O)NCc4ccccc4)cnc32)cc1 the results were PINK1 expr mod 7%, KB-V1 MDR tox inactive, MCF10A rereplic 9.2µM*, KB-3-1 cytotox inconclusive and SW480 rereplic 9.2µM*.
`CC(C)CNC(=O)c1cccc(NC(=O)c2ccc(Cl)c([N+](=O)[O-])c2)c1` gave PINK1 expr mod -4%, KB-V1 MDR tox 21µM*, MCF10A rereplic inconclusive, KB-3-1 cytotox inactive and SW480 rereplic 7%.
For Cc1cnc(C(=O)OCC(=O)c2ccc(Br)s2)cn1 the results were PINK1 expr mod 0%, KB-V1 MDR tox inactive, MCF10A rereplic -17%, KB-3-1 cytotox inactive and SW480 rereplic -714%.
For CCCCCCc1cc2cc(-c3nnc(-c4ccccc4O)o3)c(=O)oc2cc1O the results were PINK1 expr mod inconclusive, KB-V1 MDR tox 13µM*, MCF10A rereplic 0.73µM*, KB-3-1 cytotox inconclusive and SW480 rereplic 2.3µM*.
`Cc1cc(S(=O)(=O)NCC(C)C)ccc1OCC(=O)NCC1CCCO1` (configuration not stated) gave PINK1 expr mod 3%, KB-V1 MDR tox 21µM*, MCF10A rereplic 8%, KB-3-1 cytotox inactive and SW480 rereplic inconclusive.
CCOc1ccccc1NC(=O)C(c1ccccc1)N1Cc2ccccc2C1=O (configuration not stated) was read as PINK1 expr mod 1%.
Screening Cc1nc2sccn2c1CN1CCC2(CC1)CC2C(=O)Nc1ccc2c(c1)OCO2 (configuration not stated) returned PINK1 expr mod 0%.
For CCOC(=O)c1c(-c2ccc(OC)cc2)oc2ccc(OCc3ccc(Br)cc3)cc12 the results were PINK1 expr mod 0%, KB-V1 MDR tox inactive and KB-3-1 cytotox inactive.
Screening COc1ccc(-n2cc(-c3ccccc3)c3c(N4CC(C)OC(C)C4)ncnc32)cc1 (configuration not stated) returned PINK1 expr mod 2%, KB-V1 MDR tox inconclusive, MCF10A rereplic 23µM*, KB-3-1 cytotox inactive and SW480 rereplic 15%.
`Clc1ccc(NN(Cc2ccncc2)c2ccc(Cl)cc2)cc1` gave PINK1 expr mod 1%, KB-V1 MDR tox inconclusive and KB-3-1 cytotox inconclusive.
Cc1c(C(=O)N2CCC(C)CC2)c(S(=O)(=O)Nc2ccc(OC(F)(F)F)cc2)c(C)n1C was read as PINK1 expr mod 0%.
Screening CSc1ccc(NC(=O)C2(C)CCN2C(=O)Cc2ccc(C(C)(C)C)cc2)cc1 (configuration not stated) returned PINK1 expr mod 8%, KB-V1 MDR tox 16µM* and KB-3-1 cytotox inconclusive.
For O=S(=O)(c1ccc(Cl)cc1)c1nnn2c1nc(N1CCCCC1)c1sccc12 the results were PINK1 expr mod 0%, KB-V1 MDR tox inactive and KB-3-1 cytotox inactive.
